Data as given in PubChem BioAssay AID1903 (Southern Research Specialized Biocontainment Screening …, 2009).
About 1,200 (0.39%) of roughly 310,000 compounds were called active. No rule for the calls is given here. These entries were drawn from the full list. Results with a measured potency or affinity are listed apart.

molecular target: Large T antigen (Simian virus 40) (UniProt P03070); experiment: TAg ATPase/helicase activity blockers – biochemical (AID 1903); settings: SV40 large T antigen ATPase/helicase inhibition assay; at 20 µM; active compounds read high
Sequence (P03070 whole entry, looked up): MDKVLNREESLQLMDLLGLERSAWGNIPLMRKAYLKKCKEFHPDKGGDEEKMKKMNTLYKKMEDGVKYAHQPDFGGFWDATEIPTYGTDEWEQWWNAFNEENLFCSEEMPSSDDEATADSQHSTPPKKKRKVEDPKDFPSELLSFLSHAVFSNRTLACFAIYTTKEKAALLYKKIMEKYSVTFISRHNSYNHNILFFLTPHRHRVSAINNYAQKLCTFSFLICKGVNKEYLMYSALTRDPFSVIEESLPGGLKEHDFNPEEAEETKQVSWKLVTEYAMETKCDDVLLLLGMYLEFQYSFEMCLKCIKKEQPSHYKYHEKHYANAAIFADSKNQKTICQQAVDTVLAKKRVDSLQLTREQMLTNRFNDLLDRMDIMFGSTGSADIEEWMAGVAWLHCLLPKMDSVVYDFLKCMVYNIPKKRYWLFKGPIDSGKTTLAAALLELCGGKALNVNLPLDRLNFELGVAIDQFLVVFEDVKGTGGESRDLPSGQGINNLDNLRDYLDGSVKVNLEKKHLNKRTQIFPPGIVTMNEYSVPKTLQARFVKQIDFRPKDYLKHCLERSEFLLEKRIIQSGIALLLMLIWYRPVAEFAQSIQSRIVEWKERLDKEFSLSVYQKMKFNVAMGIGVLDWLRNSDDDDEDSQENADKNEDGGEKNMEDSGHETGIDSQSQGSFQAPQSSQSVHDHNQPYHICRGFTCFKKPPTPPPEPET

inhibition, inactive:
O=C(CSc1nnc(Cc2ccccc2)n1Cc1ccco1)NC12CC3CC(CC(C3)C1)C2 3.4%
CN(C)C(=O)C1CCC(=O)N1Cc1cccs1 (stereo not given) 3.97%
COc1ccc(N=Cc2c(O)n(-c3ccc(OC)cc3)c(=O)c3ccccc23)cc1 17.6%
CCOc1ccccc1N1CC(C(=O)NCCOc2ccccc2OC)CC1=O (stereo not given) 3.13%
Cc1ccc(-c2nc(CS(=O)(=O)CC(=O)N3CCN(C)CC3)c(C)o2)cc1 6.58%
Cc1nc2scc(C)n2c(=O)c1S(=O)(=O)N1CCN(c2ccc([N+](=O)[O-])cc2)CC1 13.7%
CCc1ccc(N2CC(C(=O)NC3CC3)CC2=O)cc1 (stereo not given) 12.7%
Cc1ccccc1NC(=O)c1cccnc1 -1.13%
Cc1cc(F)ccc1NC(=O)c1cccnc1 3.85%
CCCOc1ccc(C(=O)N/N=C/c2ccc(-c3ccc(S(=O)(=O)Nc4ncccn4)cc3)o2)cc1 35.9%
CCOc1ccc(C(=O)N/N=C/c2ccc(-c3ccc(S(=O)(=O)Nc4ncccn4)cc3)o2)cc1 26.6%
c1csc(-c2nc3ccccc3[nH]2)c1 -3.54%
c1ccc2[nH]c(CCCc3nc4ccccc4[nH]3)nc2c1 12.5%
Nc1ccc2oc(-c3cccs3)nc2c1 5.03%
c1ccc2[nH]c(CCCCc3nc4ccccc4[nH]3)nc2c1 5.68%
OCCCc1nc2ccccc2[nH]1 13.1%
Nc1ccc2nc(CCCCc3nc4ccccc4[nH]3)[nH]c2c1 32.7%
Nc1cccc(CCc2nc3cc4ccccc4cc3[nH]2)c1 21.5%
O=[N+]([O-])c1ccc2nc(CCCO)[nH]c2c1 -0.4%
CCOC(=O)C1=C(COC(=O)/C=C/c2ccc(OC)cc2OC)NC(=O)NC1C (stereo not given) 3.33%
CCc1noc(C)c1C(=O)Oc1ccc(N(C)S(=O)(=O)c2ccccc2)cc1 12.4%
Cc1nn(-c2ccccc2)c(Cl)c1/C=N/NC(=O)c1ccnn1C 19.3%
O=C(O)c1ccc(/C=N/Nc2ccc(F)cc2F)cc1 9.08%
COc1cccc(CC(NC(C)=O)C(=O)NC2CCN(S(=O)(=O)c3ccc(NC(C)=O)cc3)CC2)c1 (stereo not given) 12.6%
COc1ccc(OC)c(N(CC(=O)NCc2ccccn2)S(C)(=O)=O)c1 5.82%
COc1ccc(/C=N/NC(=O)c2ccccc2OC)cc1COc1ccc(C)cc1 1.22%
O=C(c1ccc2c(c1)OCO2)N(c1ccc(F)cc1)C1C=CS(=O)(=O)C1 (stereo not given) -0.44%
CCOc1cc(/C=C/c2cc(C(=O)O)c3ccccc3n2)ccc1O 31%
CCOc1cc(/C=C/c2ccc3cccc([N+](=O)[O-])c3n2)ccc1O 3.61%
COc1ccc(/C=N/NC(=O)c2ccc(=O)n(C)c2)cc1OC 3.81%
CCC(=Nc1ccccc1OC)C1=C(O)CC(c2ccccc2)CC1=O (stereo not given) 2.58%
CCC(=NC)C1=C(O)CC(c2ccccc2)CC1=O (stereo not given) 3.84%
O=C1c2cccnc2C(=O)N1Cc1ccc(S(=O)(=O)NCc2ccco2)cc1 14.4%
N#C/C(=C\c1ccc(Br)s1)C(=O)N1CCN(c2ccccc2)CC1 7.79%
CN(C)C(CNC(=O)c1ccc2nc[nH]c2c1)c1ccccc1 (stereo not given) 12.7%
NC1=NC(=O)/C(=C\c2cccs2)S1 16.2%
NC1=NC(=O)/C(=C/c2cccs2)S1 3.51%
COc1cccc(C(=O)CN(C(=O)c2ccc(Cl)c(Cl)c2)N2C(=O)C3CCCCC3C2=O)c1 (stereo not given) 24.4%
COc1ccccc1C(=O)COC(=O)CCCN=C1NS(=O)(=O)c2ccccc21 11.1%
Nc1cc(-c2ccc(Br)cc2)[nH]n1 8.97%
Oc1ccc(Br)cc1-c1cc(-c2ccccc2)n[nH]1 23.6%
O=C1c2ccccc2CC1Sc1nnc(-c2ccccn2)o1 (stereo not given) 13.2%
CCC(Sc1nnnn1-c1ccccc1)C(=O)NC(C)c1ccccc1 (stereo not given) 1.1%
Cc1ccc(Nc2ccccc2)cc1 9.98%
c1ccc(Nc2ccccc2)cc1 12.1%
CN(Cc1nc(-c2cnccn2)no1)CC(O)c1ccccc1 (stereo not given) 9.11%
COc1ccc(/C(C)=N\NC(=O)CSc2nnc(C)s2)cc1 4.01%
C/C(=N\NC(=O)CSc1nc2ccccc2[nH]1)c1ccncc1 5.69%
COc1cc(/C(C)=N\NC(=O)CSc2nc3ccccc3n2C)ccc1O 25.3%
C/C(=N\NC(=O)CSc1nnc(C)s1)c1ccc(O)cc1 26.9%
Cc1ccc(CNC(=O)c2nn(C)c(C)c2[N+](=O)[O-])cc1 10.1%
O=S(=O)(NCC1CCCN(Cc2ccccc2O)C1)c1cccc2cccnc12 (stereo not given) 21.3%
S=C(NCCSCc1c(Cl)cccc1Cl)Nc1ccccc1 3.66%
O=C(NC(NC1CCS(=O)(=O)C1)C(Cl)(Cl)Cl)c1cccc(Cl)c1 (stereo not given) 26%
c1cc(CNc2ccc3c(c2)OCO3)ccn1 25.9%
S=C(NCc1cccnc1)Nc1ccc2c(c1)OCO2 9.73%
O=C(COC(=O)c1ccc2ccccc2n1)NCc1ccccc1 6.87%
O=C(COC(=O)COc1ccccc1[N+](=O)[O-])Nc1cccc(Br)c1 -10.5%
COc1cccc(NC(=O)COC(=O)COc2ccccc2[N+](=O)[O-])c1 7.61%
O=C(COC(=O)c1cccs1)Nc1ccccc1 -1.96%
CCN(CC)c1ccc(NC(=O)COC(=O)/C=C/c2nc3ccccc3s2)cc1 37.1%
CCN(c1ccc(NC(=O)COC(=O)c2cccs2)cc1)C(C)C 25.9%
CCCCCSc1nnc2c(n1)OC(C)N(C(C)=O)c1ccccc1-2 (stereo not given) 5.71%
N#Cc1nc(COc2ccccc2Cl)oc1NCc1ccco1 15.3%
Cc1cc(C)nc(SCCC(=O)Nc2ccccc2)n1 -11.3%
COc1cccc2cc(C(=O)NNC(=O)c3ccc(Br)cc3)c(=O)oc12 -2.17%
COc1ccc(/C=C/C(=O)Nc2cc(S(=O)(=O)N3CCCCC3)ccc2N2CCCCC2)cc1OC -6.48%
CC/C(=C\C(=O)c1ccncc1)Nc1ccc(Br)cc1 14.6%
COc1ccc2c(c1)c(C(=O)N/N=C/c1cccc(O)c1)c(C)n2C 14.4%
C=C1CC(C(=O)N/N=C/c2ccccc2)C1 5.07%
CC(C)(C)c1ccc(/C=N/NC(=O)C2CCCC2)cc1 13.3%
Cc1nonc1C(=O)N/N=C/c1cccc(O)c1 8.34%
O=C(N/N=C/c1cccc(O)c1)N/N=C/c1cccc(O)c1 18.6%
Cc1nonc1C(=O)N/N=C/c1ccccc1 -0.19%
O=C(COc1ccccc1C(=O)N/N=C\c1ccc(O)c(O)c1)N/N=C/c1ccc(O)c(O)c1 2.12%
COc1ccc2c(c1)c(C(=O)N/N=C/c1ccc(OC)c(OC)c1)c(C)n2C 13.7%
Cc1ccc2[nH]c(=O)c(CN(CC3CCCO3)S(=O)(=O)c3c(C)ccc4nsnc34)cc2c1 (stereo not given) -0.695%
CC(C)CC(CO)N1CCN(C(=O)c2ccccc2)CCC1=O (stereo not given) 16.2%
CSc1ncc(Cl)c(C(=O)Nc2ccccc2[N+](=O)[O-])n1 30.7%
O=C1CC2(CCN(C(=O)c3cccc([N+](=O)[O-])c3)CC2)Oc2ccccc21 22.7%
COCc1ccc(C(=O)N2CCCC(Nc3ccc(C(C)C)cc3)C2)o1 (stereo not given) 23.2%
CCCC(c1nnnn1Cc1ccco1)N1CCN(c2ccccc2)CC1 (stereo not given) 24%
Cc1cc(Br)ccc1NC(=O)CN1C(=S)NC(C)(C)CC1C (stereo not given) 5.62%
CN1C(=O)c2ccc(C(=O)NCc3ccc4c(c3)OCO4)cc2C1=O 4.66%
O=C(N/N=C/c1ccsc1)C1CC1 14.3%
Oc1ccc(/C=N/N(c2ccccc2)c2ccccc2)cc1O 20.4%
O=C(/C(=N/N=C/c1ccc(O)c(O)c1)c1ccccc1)c1ccccc1 32.3%
O=C(N/N=C/c1ccc2c(c1)OCO2)C1CC1 -8.98%
Cc1cccc(OCc2nnc(SCC(=O)Nc3ncc(C)s3)o2)c1 3.87%
O=C1Nc2ccccc2C1=Nc1ccc(Br)cc1 4.56%
O=C1Nc2ccccc2/C1=N\N1CCOCC1 27.9%
COc1ccccc1NCCC(=O)O 26.5%
O=C(O)CCCCCNS(=O)(=O)c1cccc2c1C(=O)c1ccccc1C2=O 27%
O=C(NCC(c1ccc(F)cc1)N1CCOCC1)c1cccnc1Sc1ccc(Cl)cc1 (stereo not given) 11.1%
Nc1n[nH]c(=S)n1-c1ccc(Cl)cc1 5.6%
CCCn1cnc2cc(NCc3cccc(OC)c3)ccc21 36.7%
CCn1cnc2cc(NCc3ccccc3Cl)ccc21 21.6%
COc1ccccc1-n1cnc2cc(NCc3ccccc3O)ccc21 33.3%
CCCn1cnc2cc(NCc3ccccc3O)ccc21 33.9%
CCCCN(C(=O)CCCSc1nc2ccccc2[nH]1)c1c(N)n(Cc2ccccc2)c(=O)[nH]c1=O 3.22%
